Our source for the Potency values is PubChem BioAssay AID2782 (National Center for Advancing Translational Sciences (NCATS), 2010).

Inconclusive results are not listed. Entries that show only a call come without a potency. Activity calls are given as the source filed them. Calls follow the shape of the dose curve; as a rule, active = well fitted inhibition curve with a large enough effect in the polarisation, with a control signal flat (not every such curve was filed as active); inconclusive = small, poorly fitted or top-dose-only effect, or effect the other way, or a change in a side signal; inactive = no such curve, though single readings can be large or run the other way; the % refers to the polarisation.
Potency is read from the fitted curve at half-maximal effect.

The nature of this test: Confirmation of Inhibitors Targeting the Menin-MLL Interaction in MLL Related Leukemias: Competition With Texas Red Labeled MLL-derived Mutant Peptide. Conditions: fluorescence polarization, Texas Red MLL peptide displacement; series mostly up to 94.6 µM. The method in brief:
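Hits from the primary screen were retested: compounds were incubated 1 hr at ambient with 200 nM menin, 50 nM Texas Red mutant peptide and 25 nM fluorescein wild-type peptide (Tris pH 7.5, BSA-supplemented buffer), then fluorescence polarization was read.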
In general terms: Fluorescence polarisation rises when a labelled molecule tumbles more slowly, as on binding a larger partner.
For `Cc1c(C(=O)OCC(=O)Nc2ccc(S(N)(=O)=O)cc2)oc2c1ccc1ccccc12`, the Potency result is “inactive”.
With `CCC(C)CCCCC(=O)N[C@@H](CCN)C(=O)N[C@H](C(=O)N[C@@H](CCN)C(=O)N[C@H]1CCNC(=O)C([C@@H](C)O)NC(=O)[C@@H](CCN)NC(=O)[C@H](CCN)NC(=O)[C@H](CC(C)C)NC(=O)[C@@H](CC(C)C)NC(=O)[C@H](CCN)NC1=O)[C@@H](C)O` (stereo not given in full), the Potency is 7.94 µM (active).
Next, `COc1cccc(OC)c1NC(=O)CN1CCN(C)CC1`: “inactive”; `COc1ccc(NC(=O)NC2(C(=O)N3CCOCC3)CCCCC2)cc1`: “inactive”; `CN(C)c1ccc(C2CC(=O)C=C(Nc3ccccc3N)C2)cc1` (stereo not given): 63.2 µM (active).
Next, `CCc1nnc(NC(=O)C2(C)COC(c3ccc(OC)cc3)OC2)s1` (stereo not given): “inactive”.
Take `Cc1ccc(C(=O)Sc2cccccc2=O)cc1`: the Potency entry was “inactive”.
Turning to `CN1[C@H](CC(=O)c2ccccc2)CCC[C@H]1C[C@@H](O)c1ccccc1`, the Potency entry was “inactive”.
As for `COc1ccccc1CNCC(=O)Nc1ccc(C#N)cc1`, the Potency result is “inactive”.
As to `O=C(Nc1cc(Br)ccc1O)c1cc(-c2ccccc2)on1`, the Potency is 20 µM (active).
As for `Cc1ccccc1-c1cncnc1NC1CCNCC1`, the figure is 126 µM (active); as for `O=C1C(Cl)=C(NCCN2CCOCC2)C(=O)c2ncccc21`, “inactive”.
Next, `COCCNC(=O)C(OC(=O)c1nsc(Cl)c1Cl)C(C)C` (stereo not given): “inactive”.
On to `CCCC(=O)NC(c1ccccc1Cl)c1ccc2cccnc2c1O` (stereo not given), for which the Potency entry is “inactive”.
Next, `O=C(C[N+]12CC[N+](CC(=O)c3ccc(F)cc3)(CC1)CC2)c1ccc(F)cc1`: 35.5 µM (active).
Next, `N=c1oc2ccccc2cc1-c1nc(-c2ccc(Cl)cc2)cs1`: “inactive”; `O=C(NC(=S)Nc1nc(-c2ccc(Br)cc2)cs1)c1cccnc1`: “inactive”.
As for `COc1ccc(OCCCn2ccnc2)cc1`, the entry is “inactive”.
On to `Cc1ccccc1-c1n[nH]c(=S)n1C`, for which the Potency entry was “inactive”.
`CC(NC(=O)c1cnc2ccccc2n1)c1ccccc1` (stereo not given): the Potency result is “inactive”.
As for `COc1ccc(-c2csc(NC(=S)NC(=O)/C=C/c3ccc(C(C)C)cc3)n2)cc1OC`, the figure is 17.8 µM (active); as for `O=C(CCn1nc(-c2ccccc2)ccc1=O)N1CCN(c2ccccn2)CC1`, “inactive”; as for `Cc1cc(N/N=C/c2ccc(O)cc2)c2cccc(C)c2n1`, 71 µM (active).
Next, `O=C(Cn1nc(-c2ccccc2)ccc1=O)N1CCCCC1`: “inactive”; `O=[N+]([O-])c1ccc(S(=O)(=O)c2ccccc2)nc1`: “inactive”.
Next, `O=C(Nc1cccn(Cc2c(Cl)cccc2Cl)c1=O)c1c(Cl)cccc1Cl`: “inactive”; `CCOC(=O)N1CCN(C(=O)c2oc3ccc(S(=O)(=O)N(CC)CC)cc3c2C)CC1`: “inactive”.
With `CCN1C(=O)c2ccccc2S(=O)(=O)c2ccc(C(=O)NCCCN(CC(C)C)CC(C)C)cc21`, the Potency entry was “inactive”.
As for `O=C(/C=C/c1ccccc1)c1cccs1`, the entry is “inactive”.
Next, `O=c1cc(O)c2ccccc2n1Cc1ccccc1F`: “inactive”.
Next, `COc1cc(O)c(C(=O)c2ccccc2)cc1O`: “inactive”; `O=S(=O)(Nc1cccc(-c2cn3cccnc3n2)c1)c1ccccc1`: “inactive”.
As for `CCC[n+]1c2ccccc2cc2ccccc21`, the Potency is 31.7 µM (active).
As for `CN(C)CCCOc1ccc2c(c1)Sc1ccccc1CC2=O`, the Potency was 141 µM (active).
Next, `O=C(CC(Sc1ccc(Br)cc1)C(=O)O)c1ccc(F)cc1` (stereo not given): “inactive”.
